Vaccinia mCherry – qHTS for Stage-Specific Inhibitors of Vaccinia Orthopoxvirus: mCherry Reporter Primary qHTS | Vaccinia virus mCherry reporter infection, fluorescence | Potency, µM (doses to about 36.5 µM), inactives show at the top dose activity change, negative = inhibition, most hits filed as inhibitors | 310,000 compounds, 0.63% hits; calls by dose curve; tested in A549 cells; note: nearly all actives have a fitted effect of over 35% in size
Lassa entry inh – qHTS for Inhibitors of binding or entry into cells for Lassa Virus; Lassa virus pseudotype entry inhibition, cell reporter; Potency, µM (doses to about 37.9 µM), without a hit: at the highest dose activity change, negative = inhibition, actives largely listed as inhibitors; 300,000 compounds, 1.2% hits; AID 540256, 2011; calls by dose curve; tested in HEK293 cells; note: nearly all actives have a fitted effect of over 50% in size
FMDV inh – High Throughput Screening for Foot and Mouth Disease Virus Antivirals | FMDV antiviral cell-based qHTS | Potency, µM (series often up to 57.9 µM), for inactives: top-dose activity change, negative = inhibition, most hits filed as inhibitors | 410,000 compounds, 1.2% hits; calls by dose curve; tested in HEK293T cells; note: read-out not given here; nearly all actives have a fitted effect of over 45% in size
VACV Venus inh – qHTS for Stage-Specific Inhibitors of Vaccinia Orthopoxvirus: Venus Reporter Primary qHTS | Potency, µM (top dose mostly 36.5 µM), without a hit: at the highest dose activity change, negative = inhibition, hits mostly inhibitors | Vaccinia virus Venus reporter expression, fluorescence | AID 720580, 2013 | 330,000 compounds, 0.46% hits; calls by dose curve; tested in A549 cells; note: nearly all actives have a fitted effect of over 30% in size
MARV entry inh – qHTS for inhibitors of binding or entry into cells for Marburg Virus. Marburg virus pseudotyped entry inhibition, cell reporter. Potency, µM (highest dose often 37.8 µM), inactives show at the top dose activity change, negative = inhibition, actives largely listed as inhibitors. 300,000 compounds, 1.8% hits. AID 540276, 2011; calls by dose curve; tested in HEK293 cells
Numbers without * were called inactive; ! = not confirmed by another sample; [ ] = another dose, or the depositor's remark. In the library only some 3.2% were active in any assay of this set; here they are far more common. % is set by controls: 0 for no effect and ±100 for the full control effect; potency is the fitted concentration of half-maximal effect.

`Cc1ccccc1NC(=O)c1ccc2nccnc2c1` gave Vaccinia mCherry -9.4%, Lassa entry inh 13.8%[46.1 µM], FMDV inh inconclusive, VACV Venus inh -8.7% and MARV entry inh 6.6%[46.1 µM].
CCOc1ccccc1CN1CCCC(c2nc(C)ncc2-c2ccc(F)cc2)C1 (stereo not given) was read as Vaccinia mCherry -19.6%, FMDV inh -10.0% and VACV Venus inh -5.5%.
COc1ccc(-c2nc3ccccc3s2)cc1O was read as Vaccinia mCherry -21.2%, Lassa entry inh 7.08µM*, FMDV inh -58.2%, VACV Venus inh -16.2% and MARV entry inh 7.08µM*.
For Cc1noc(C)c1C(=O)OCC(=O)c1cc(C)n(Cc2ccccc2Cl)c1C the results were Lassa entry inh inconclusive, FMDV inh -3.1% and MARV entry inh inconclusive.
`CCOC(=O)c1ccc(N2C(=O)c3n[nH]c(-c4cccs4)c3C2c2ccc(C(C)C)cc2)cc1` (stereo not given) gave Vaccinia mCherry -24.7%, Lassa entry inh -18.9%[46.1 µM], FMDV inh inconclusive, VACV Venus inh -20.8% and MARV entry inh inconclusive.
For Cc1cc(C)c(NC(=O)Cn2nnc(C(=O)NCc3cccs3)c2N)c(C)c1 the results were Vaccinia mCherry 1.5%, Lassa entry inh 17.0%[46.1 µM], FMDV inh 39.8µM*!, VACV Venus inh 2.9% and MARV entry inh inconclusive.
For CCOn1c(-n2nc(C)cc2C)nc2ccccc2c1=O the results were Lassa entry inh -4.8%, FMDV inh 14.3% and MARV entry inh -8.8%.
O=C(Nc1cccc(C(F)(F)F)c1)c1ccc2sc([C@H]3C[C@H](O)[C@@H](CO)O3)nc2c1 was read as Vaccinia mCherry inconclusive, FMDV inh 20µM* and VACV Venus inh inconclusive.
`C[C@@H]1CN([C@H](C)CO)C(=O)c2cc(NC(=O)Nc3ccc(C(F)(F)F)cc3)ccc2O[C@H]1CN(C)Cc1ccc(Cl)c(Cl)c1` gave Vaccinia mCherry inconclusive, FMDV inh -18.0% and VACV Venus inh 10µM*.
Screening O=C(COc1cccc2c1CCN(Cc1ccccc1)C2=O)N1CCCCC1 returned Vaccinia mCherry -25.2%, Lassa entry inh -23.6%, FMDV inh -28.2%, VACV Venus inh -14.1% and MARV entry inh 15.8%.
COCC(C)n1c(-c2ccc3c(c2)NC(=O)CO3)csc1=Nc1ccc(OC(F)F)cc1 (stereo not given) was read as Vaccinia mCherry inconclusive, Lassa entry inh inconclusive, FMDV inh 20µM*, VACV Venus inh inconclusive and MARV entry inh inconclusive.
O=C(Nc1cccc(Cl)c1)C1CCN(S(=O)(=O)Cc2ccccc2)CC1 was read as Vaccinia mCherry 13.5%, Lassa entry inh -7.5%[46.1 µM], FMDV inh -5.2%, VACV Venus inh -0.6% and MARV entry inh inconclusive.
For CCCS(=O)(=O)NCc1c(C)ncc2c1CCN(C(=O)c1ccc3[nH]c4c(c3c1)CCCC4)C2 the results were Vaccinia mCherry -10.2%, FMDV inh -12.4% and VACV Venus inh 6.8%.
Screening c1ccc2c(N3CCCC3)nc(-c3ccncc3)nc2c1 returned Lassa entry inh -4.5%, FMDV inh 14.1µM*, VACV Venus inh inconclusive and MARV entry inh inconclusive.
Screening O=c1cc(-c2ccccc2)oc2ccc(Cl)cc12 returned Vaccinia mCherry 8.1%, Lassa entry inh inconclusive, FMDV inh 19.9%, VACV Venus inh -8.1% and MARV entry inh -5.5%.
For CN(C)CCNC(=O)/C(=C/c1ccc(-c2ccc(Cl)cc2Cl)o1)NC(=O)c1ccccc1 the results were Vaccinia mCherry inconclusive, Lassa entry inh inconclusive, FMDV inh inconclusive, VACV Venus inh 11.2µM* and MARV entry inh 6.31µM*.
`COC(=O)CS(=O)(=O)c1nnc([C@H](Cc2ccccc2)NC(=O)OC(C)(C)C)o1` gave Vaccinia mCherry -23.1%, Lassa entry inh inconclusive, FMDV inh 31.6µM*, VACV Venus inh 3.5% and MARV entry inh inconclusive.
Screening O=C(NCC1=C(Cl)CCCC1)C1CNCCC1C(F)(F)F (stereo not given) returned MARV entry inh -19.4%.
For CCOC(=O)c1ccc(N2C(=O)c3n[nH]c(-c4cccs4)c3C2c2ccc(OCC)cc2)cc1 (stereo not given) the results were Vaccinia mCherry inconclusive, Lassa entry inh inconclusive, FMDV inh -28.0%, VACV Venus inh inconclusive and MARV entry inh 12.6µM*.
Screening CCc1ccccc1N(C)C(=O)Nc1cn(CC(C)C)c(=O)c2ccccc12 returned Vaccinia mCherry -13.5%, Lassa entry inh -14.0%[46.1 µM], FMDV inh -17.2% and VACV Venus inh -5.5%.
For CC1OC(O[C@H]2C[C@@H](O)[C@]3(CO)[C@H]4[C@H](O)C[C@]5(C)[C@@H](C6=CC(=O)OC6)CC[C@]5(O)[C@@H]4CC[C@]3(O)C2)C(O)C(O)C1O (stereo not given in full) the results were Vaccinia mCherry inconclusive and VACV Venus inh 0.0035µM*.

Screening results: PubChem, National Center for Advancing Translational Sciences (NCATS)
